Active and inactive are the calls of the source. How the source made its calls: active means hit-call score of the fitted dose curve at least 0.9, where 1 is the maximum; inactive means score below 0.9.

Chain of CCAAT/enhancer-binding protein beta (Homo sapiens) (P17676 whole entry, looked up): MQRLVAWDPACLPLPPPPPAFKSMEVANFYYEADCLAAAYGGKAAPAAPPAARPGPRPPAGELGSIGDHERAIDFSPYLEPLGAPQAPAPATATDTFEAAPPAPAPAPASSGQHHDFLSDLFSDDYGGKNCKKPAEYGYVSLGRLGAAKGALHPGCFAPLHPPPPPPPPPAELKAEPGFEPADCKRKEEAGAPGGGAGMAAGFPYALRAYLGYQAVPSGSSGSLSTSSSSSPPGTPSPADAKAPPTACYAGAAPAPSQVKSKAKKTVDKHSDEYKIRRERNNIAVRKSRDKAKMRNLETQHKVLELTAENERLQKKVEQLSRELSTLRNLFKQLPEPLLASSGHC

The experiment has as its target CCAAT/enhancer-binding protein beta (Homo sapiens) (UniProt P17676). Briefly: ATG_C_EBP_CIS: Attagene CIS-FACTORIAL HepG2 Assay for human CCAAT/Enhancer Binding Protein (C/EBP) beta (AID 2282927). Conditions: HepG2 Attagene cis-factorial transcription factor reporter; actives raise or lower the signal. As for the experimental part:
ATG_CIS is a cell-based, multiplexed-readout assay that uses HepG2, a human liver cell line, with measurements taken at 24 hours after chemical dosing in a 24-well plate.ATG_C_EBP_CIS is one of 52 assay component(s) measured or calculated from the ATG_CIS assay. It is designed to make measurements of mRNA induction, a form of inducible reporter, as detected with fluorescence intensity signals by Reverse transcription polymerase chain reaction (RT-PCR) and Capillary electrophoresis technology.Data from the assay component ATG_C_EBP_CIS was analyzed into 1 assay endpoint. This assay endpoint, ATG_C_EBP_CIS, was analyzed with bidirectional fitting relative to DMSO as the negative control and baseline of activity. Using a type of inducible reporter, measures of mRNA for gain or loss-of-signal activity can be used to understand the reporter gene at the transcription factor-level as they relate to the gene CEBPB. Furthermore, this assay endpoint can be referred to as a primary readout, because this assay has produced multiple assay endpoints where this one serves a reporter gene function. To generalize the intended target to other relatable targets, this assay endpoint is annotated to the dna binding intended target family, where the subfamily is basic leucine zipper.
Human liver HepG2 cells are transiently transfected with multiple reporter transcription units (MRTUs) in 6-well plates using FuGene 6 reagent (Roche; 3 ml FuGene/1 mg DNA). The MRTU constructs are regulated by a cis-regulating element (promoter). […] A major difference between the CIS and TRANS system is that in CIS activities of endogenous TFs are measured, whereas the TRANS assay evaluates changes in activities of exogenous, chimeric NR-Gal4 proteins. […] At the end of 24 hour incubation, total RNA was isolated using TriZol reagent (Invitrogen). The isolated RNA is then reverse-transcribed using oligo(dT) primer and Mo-MLV reverse transcriptase (Invitrogen) with DNAse I (Ambion) treatment for 30 min. The one-tenth of the produced cDNA was amplified by PCR using Taq DNA polymerase (Invitrogen) and two reporter sequence-specific primers. The PCR products were fluorescently labeled by primer extension with 6-arboxyfluorescein (6-FAM) 5'-labeled reporter sequence-specific primer (2 min at 95 C, 20 s at 68 C and 10 min at 72 C) and these products were digested with 5U of HpaI (New England Biolabs) for 2h at 37 C. The fragments were purified using Qiaquick PCR columns (Qiagen), analyzed on an ABI 3130xL genetic analyzer (Applied Biosystems) with peak positions identified by using a set of X-rhodamine (ROX)-labeled MapMarker1000 molecular weight standards (BioVentures). The raw capillary electrophoresis data was processed using Attagraph software (Attagene).
`Nc1ncnc2nc[nH]c12`: the result was inactive.

In the case of `O=C(Cl)c1c(Cl)c(Cl)c(C(=O)Cl)c(Cl)c1Cl`, the result was inactive.

`CC(C)(CO)COC(=O)C(C)(C)CO`: the result was inactive.

As for `CCCCCCCCCCCC(C)=O`, the result was inactive.

With `CC1=NN(c2ccc(S(=O)(=O)O)cc2)C(=O)C1N=Nc1ccccc1` (stereo not given), the outcome was inactive.

Take `CCCCCCOC(=O)CCCCC(=O)OCCCCCC`: the result was inactive.

Consider `Cc1noc(NS(=O)(=O)c2ccc(N)cc2)c1C`, for which the outcome was inactive.

`CCCCCCOc1ccc(N)cc1`: the outcome was inactive.

For the compound `C1CCSC1`, the result was inactive.

As a reminder, the AC50 is the midpoint of the concentration-response curve, whichever way the signal moves. With `CCN1CN(CC)CN(CC)C1`, the concentration at half-maximal activity (AC50) is 175 µM (active).

As for `CCCCCCO`, the outcome was inactive.

`C=CCCCCCCCCO`: the result was inactive.

Take `O=C(Nc1ccccc1)c1cc(Cl)ccc1O`: the AC50 is 3.35 µM (active).

With `CCCCCCCC(=O)OCC(COC(=O)CCCCCCC)OC(=O)CCCCCCC`, the outcome was inactive.

Take `CCCc1ccc(O)c(OC)c1`: the outcome was inactive.

In the case of `CCCCOCCOCCOC(C)=O`, the result was inactive.

Regarding `CC1(C)C(=O)N(CO)C(=O)N1CO`, the outcome was inactive.

In the case of `COC(C=C(C)CCC=C(C)C)OC`, the result was inactive.

As for `COC(=O)CC(C)CCC=C(C)C` (stereo not given), the result was inactive.

On to `NC(=O)Nc1ccccc1`, for which the result was inactive.

`CCCCC/C=C\C/C=C\CCCCCCCC(=O)O`: the result was inactive.

As to `CC(c1cc(C(C)(C)C)cc(C(C)(C)C)c1O)c1cc(C(C)(C)C)cc(C(C)(C)C)c1O`, the result was inactive.

For `C=CCOC(=O)c1ccc(C(=O)OCC=C)c(C(=O)OCC=C)c1`, the result was inactive.

On to `C=C[Si](OCCOC)(OCCOC)OCCOC`, for which the outcome was inactive.

Turning to `O=C1c2ccccc2C(=O)c2cc(S(=O)(=O)O)ccc21`, the result was inactive.

Consider `C=C(C)C1CC=C(C)CC1` (stereo not given), for which the result was inactive.

Take `CC(C)=NNC(N)=S`: the result was inactive.

As to `CC(C)(C)C1CCC(=O)CC1`, the result was inactive.

Regarding `CC=CC(=O)OCC(C)C`, the outcome was inactive.

As for `[Cl][Sc]([Cl])[Cl]`, the outcome was inactive.

For `CCC(C)C(=O)OCCc1ccccc1` (stereo not given), the outcome was inactive.

`O=C(OCc1ccccc1)c1ccc(O)cc1`: the result was inactive.

Regarding `C1CNCCN1`, the result was inactive.

For `Cc1c(O)cccc1O`, the result was inactive.

On to `Cn1ccnc1`, for which the outcome was inactive.

For the compound `CC1CC(=O)CC(C)(C)C1` (stereo not given), the result was inactive.

For the compound `CCCC/C=C/C=C\C=O`, the outcome was inactive.

With `CCOC(=O)C1=NN(c2ccc(Cl)cc2Cl)C(C)(C(=O)OCC)C1` (stereo not given), the outcome was inactive.

In the case of `COCC(=O)O`, the result was inactive.

As for `CCOC(=O)c1ccccc1C`, the outcome was inactive.

Values taken from PubChem BioAssay (EPA / NIEHS).
